Results reported in PubChem BioAssay AID1903 (Southern Research Specialized Biocontainment Screening …, 2009).
“And” between values parts separate entries of the source, which are not always exact repeats. Equal entries are not always repeated. Hit rate of the full screen: of about 310,000 compounds, about 1,200 (0.39%) were called active. The rule behind the calls is not given here. Only a sample is shown. Entries with a potency or affinity are not part of this list.

target: Large T antigen (Simian virus 40) (UniProt P03070); assay: SV40 large T antigen inhibitors, biochemical (AID 1903); conditions: SV40 large T antigen ATPase/helicase inhibition assay; at 20 µM; active compounds read high
Sequence (P03070 whole entry, looked up): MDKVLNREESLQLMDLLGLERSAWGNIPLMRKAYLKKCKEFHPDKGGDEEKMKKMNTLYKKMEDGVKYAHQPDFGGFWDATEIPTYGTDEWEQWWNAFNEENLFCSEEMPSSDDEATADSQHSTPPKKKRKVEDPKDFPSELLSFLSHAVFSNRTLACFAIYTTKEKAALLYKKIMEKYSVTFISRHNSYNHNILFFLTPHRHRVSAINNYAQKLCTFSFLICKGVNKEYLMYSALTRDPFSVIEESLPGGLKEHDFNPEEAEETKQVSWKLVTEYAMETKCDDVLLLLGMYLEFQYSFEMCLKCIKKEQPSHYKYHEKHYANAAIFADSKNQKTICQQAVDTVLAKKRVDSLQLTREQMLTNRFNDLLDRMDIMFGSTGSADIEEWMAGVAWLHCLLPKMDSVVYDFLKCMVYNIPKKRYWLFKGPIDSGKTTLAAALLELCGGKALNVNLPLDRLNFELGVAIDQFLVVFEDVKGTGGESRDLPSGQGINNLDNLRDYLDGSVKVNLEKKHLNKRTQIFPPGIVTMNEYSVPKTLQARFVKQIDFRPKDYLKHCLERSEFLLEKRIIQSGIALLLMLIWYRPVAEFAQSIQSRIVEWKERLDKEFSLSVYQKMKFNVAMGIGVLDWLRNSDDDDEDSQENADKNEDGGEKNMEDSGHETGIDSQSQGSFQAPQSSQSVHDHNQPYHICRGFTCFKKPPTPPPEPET

inhibition, inactive:
CC(=O)COc1ccc2c(c1C)O/C(=C\c1ccco1)C2=O 35.5%, CCN1C(=O)CC(c2ccc(OC(C)C)cc2)C1=O (stereo not drawn) -0.45%, CC[C@H](C)[C@H](NC(N)=O)C(=O)Nc1ccc(NC(C)=O)cc1 9.4%, CCOC(=O)c1cnc(N)nc1C(F)(F)F -4.94%, O=C(COC(=O)c1ccc2c(c1)OCCO2)Nc1cc(S(=O)(=O)N2CCOCC2)ccc1Cl 12.3%, COCCn1c(N2CCCC2)nc2c1c(=O)[nH]c(=O)n2C 5.19%, Cc1ccc(-c2nnc(CCC(=O)N(C)Cc3nccs3)o2)s1 -8.55%, Nc1ccc(S(=O)(=O)c2ccc(N)c(N)c2)cc1 20.9%, Nc1cccc(S(=O)(=O)c2ccc(N)c(N)c2)c1 25.5%, O=C(c1cnn2c(C(F)F)cc(-c3ccccc3)nc12)N1CCCCC1c1cccnc1 (stereo not drawn) 1.99%, COc1ccc(NC(=O)c2ccc3c(c2)NC(=O)CO3)cc1OC -1.26%, Cc1ccccc1S(=O)(=O)Cc1ccc(C(=O)NC2CC2)o1 11.4%, COc1cc(/C=C2\SC(c3ccc(C)cc3)=NC2=O)ccc1O 23.4%, COc1cc(/C=C2/C(=N)N3N=C(C)SC3=NC2=O)ccc1OS(=O)(=O)c1ccc(C)cc1 3.08%, CCC1=NN2C(=N)/C(=C/c3ccc(OS(=O)(=O)c4ccc(C)cc4)c(OC)c3)C(=O)N=C2S1 15.3%, COc1cc(/C=C2\C(=N)N3N=C(S(C)(=O)=O)SC3=NC2=O)ccc1OS(=O)(=O)c1ccccc1 26.3%, CCOc1cc(/C=C2/C(=N)N3N=C(CC)SC3=NC2=O)ccc1OC(=O)c1ccco1 1.88%, CCC1=NN2C(=N)/C(=C\c3ccc(OCCOc4ccccc4)c(OC)c3)C(=O)N=C2S1 10.4%, CC(CCc1ccccc1)C(=O)NO (stereo not drawn) -1.59%, Cc1cc(NC(=O)c2cccc(S(=O)(=O)Nc3cccc(C(=O)O)c3)c2)no1 12.5%, CCOc1ccc(N2C(=O)CC(N3CCN(C(=O)CN4CCCC4)CC3)C2=O)cc1 (stereo not drawn) 15.8%, CN(C)CCN(C(=O)c1ccc(S(=O)(=O)N(C)C)cc1)c1nc2cc3c(cc2s1)OCCO3 3.41%, Cc1cccc(C(=O)N[C@H](C(=O)NCCc2ccc(S(N)(=O)=O)cc2)C(C)C)c1 9.44%, CCCC(c1nnnn1CS(=O)(=O)c1ccc(C)cc1)N1CCC(C(N)=O)CC1 (stereo not drawn) 1.94%, CCOc1ccc(NC(=O)CCn2ccnc2)cc1 2.19%, O=C(CCCCCN1C(=O)c2ccccc2C1=O)NCCc1nc2ccccc2[nH]1 5.03%, COc1ccc(Nc2nc(N3CCN(S(=O)(=O)N(C)C)CC3)nc3ccccc23)cc1 6.91%, COc1ccc(-c2nc(-c3cccs3)c(-c3cccs3)[nH]2)cc1OC 8.77%, Oc1ccc(/C=N/Nc2ccnc3cc(Cl)ccc23)c(O)c1 8.76%, Fc1ccc(/C=N/Nc2nccnc2Cl)cc1 8.81%, Oc1ccc(/C=N/Nc2cccc(Cl)n2)c(O)c1 21.8%, Oc1ccccc1/C=N/Nc1nccnc1Cl 0.02%, Clc1nccnc1N/N=C/c1ccc(Br)cc1 0.07%, COc1ccc(/C=N/Nc2nccnc2Cl)c(OC)c1 5.32%, Cc1cc(C)c(C)c(S(=O)(=O)N2CCSCC2)c1C 8.62%, N#Cc1c(NC(=O)COC(=O)c2ccc(F)cc2)sc2c1CCC2 1.58%, O=C(CSc1nc2c(cnn2-c2ccccc2)c(=O)[nH]1)N1CCCCC1 24.9%, COc1ccc(/C=C(\NC(=O)c2ccc(OC)cc2)C(=O)NC(CCSC)C(=O)O)cc1 (stereo not drawn) 9.06%, O=C(Nc1ccccc1)C1CCN(S(=O)(=O)c2ccc3c(c2)OCCO3)CC1 20.4%, NC(=O)CSc1nnc2ccc(-c3ccco3)nn12 16.6%, CCCCn1c(SCC(N)=O)nnc1-c1ccco1 8.33%, Cc1cc(C)c(C(=O)COc2cccnc2[N+](=O)[O-])cc1C -4.61%, O=C(COc1cccnc1[N+](=O)[O-])c1c[nH]c2ccccc12 21.6%, COc1ccc(C2OCC3(O)C(c4ccc(OC)c(OC)c4)OCC23)cc1OC (stereo not drawn) 4.9%, COc1cc(/C=N/NS(=O)(=O)c2ccc(C)c([N+](=O)[O-])c2)cc([N+](=O)[O-])c1O 24.7%, CN(C)c1ccc(/C=N/NS(=O)(=O)c2ccc(Br)cc2)cc1 24.5%, COc1ccc(/C=N/NS(=O)(=O)c2ccccc2)cc1OC 13.2%, C/C(=N/NS(=O)(=O)c1ccccc1)c1c[nH]c2ccccc12 31.3%, C/C(=N\NS(=O)(=O)c1ccc([N+](=O)[O-])cc1)c1c[nH]c2ccccc12 34%, Cc1ccc(S(=O)(=O)N/N=C/c2ccccc2O)cc1[N+](=O)[O-] 12.5%, O=[N+]([O-])c1cccc(/C=N/NS(=O)(=O)c2ccccc2)c1 9.33%, CCN(CC)c1ccc(/C=N/NS(=O)(=O)c2cccc([N+](=O)[O-])c2)cc1 10.4%, Cc1ccc(C(c2c(C)[nH][nH]c2=O)c2c(C)[nH][nH]c2=O)cc1[N+](=O)[O-] 20.9%, COC(=O)c1cccc(-n2c(C)cc(C=O)c2C)c1C 17.4%, NC(=O)C1CCN(C(=O)c2ccc(Oc3ccccc3)cc2)CC1 13.6%, COC(=O)c1c(S(N)(=O)=O)c2ccccc2n1C 21.9%, Nc1nccnc1C(=O)OCC(=O)N1CCN(S(=O)(=O)c2ccc(Cl)cc2)CC1 15.7%, CC1=NN(c2ccccc2)C(=O)C1c1ccccc1 (stereo not drawn) 31.6%, CC1=NN(c2ccccc2)C(=O)C1N=Nc1ccc(C)cc1 (stereo not drawn) -3.33%, CCOc1ccccc1NC(=O)COC(=O)CSc1ccc(Cl)cc1 -3.03%, COc1cccc(-c2nn(C)c3sc(C(=O)NCc4ccco4)cc23)c1 16.5%, CCn1c(-c2cc(OC)c(OC)c(OC)c2)n[nH]c1=S 8.67%, COc1cc(-c2nc(N)n[nH]2)cc(OC)c1OC 3.91%, O=C(CNC(=O)c1ccccc1)OCCCOC(=O)CNC(=O)c1ccccc1 8.32%, Cc1cc(C)c(C)c(S(=O)(=O)N2CCN(C(=O)c3ccco3)CC2)c1C 30.6%, Fc1ccc(-c2nc(-c3cccs3)[nH]c2-c2ccc(F)cc2)cc1 0.16%, O=C(O)c1ccc(-c2nc(-c3ccccc3)c(-c3ccccc3)[nH]2)cc1 13.6%, Cn1c(Cc2ccccc2)nnc1SCC(=O)NC1CC1 5.03%, Cc1cc(C)nc(SCSc2nc(C)cc(C)n2)n1 1.38%, Cc1cc(C)nc(SCCN(C)C)n1 21.5%, N#CC1=C(N)C2=CCCC[C@H]2[C@H](c2ccccc2)C1(C#N)C#N 10.5%, N#CC1=C(N)C2=CCCC[C@H]2[C@H](c2ccc(Br)cc2)C1(C#N)C#N 29.5%, CCOC(=O)C1=C(O)/C(=C\c2cccs2)N=C1C 10.2%, COC(=O)C1=C(O)/C(=C\c2cc(C)n(-c3ccccc3F)c2C)N=C1C 8.75%, CCOC(=O)C1=C(O)/C(=C\c2cccc(OC)c2)N=C1C 4.85%, COC(=O)C1=C(O)/C(=C\c2cc(C)n(-c3ccccc3C)c2C)N=C1C 21.4%, Cc1nc2ccccc2c(C)c1CC(=O)N(C)CC(=O)Nc1cccc(F)c1 6.37%, Cc1noc(C)c1C(=O)Nc1nc2ccc(Cl)cc2s1 13.7%, Cc1cc(C)nc(SCC(=O)N2CCCCC2)n1 24.1%, O=C1c2ccc3c4c(ccc(c24)C(=O)N1c1ccc(O)cc1)C(=O)N(c1ccc(O)cc1)C3=O 2.8%, O=C1CCCC(=O)N1c1ccc(O)cc1 12.2%, O=C(NC1CC1)C1=C[C@@H](c2ccccc2)C[C@@H](OCCCCO)O1 5.56%, COc1cc(/C=C(\C#N)C(=O)Nc2cccc(C(=O)O)c2)ccc1OCc1ccc(F)cc1 -17.7%, Cc1c(C(=O)NN)[nH]c2ccc([N+](=O)[O-])cc12 7.05%, CCOC(=O)C1(CCc2ccccc2)CCN(C(=O)c2cccc(C)n2)CC1 4.43%, CCc1nnc(NS(=O)(=O)c2ccc(NC(=O)c3cc4ccccc4oc3=O)cc2)s1 -3.35%, CCc1nnc(NS(=O)(=O)c2ccc(NC(=O)c3cccc4ccccc34)cc2)s1 11.1%, O=C(c1cc(-c2ccccc2Cl)nc2ccccc12)N1CCC1 8.29%, O=C1N/C(=N/S(=O)(=O)Cc2ccccc2)S/C1=C/c1ccc2c(c1)OCO2 22.1%, COc1ccc(C(=O)C[n+]2cccc(C(N)=O)c2)cc1 1.66%, O=C1OC(c2ccc(O)cc2)(c2ccc(O)cc2)c2ccccc21 9.29% and 0.77%, Cc1cc(O)ccc1C1(c2ccc(O)cc2C)OC(=O)c2ccccc21 4.57%, COCCNC(=O)c1c[nH]n2c(=O)cc(C3CCN(C(=O)OC(C)(C)C)CC3)nc12 6.9%
